Compound activity: PubChem, National Center for Advancing Translational Sciences (NCATS)
IP6K1 inhibitor: Primary qHTS assay for small molecule inhibitors of Inositol hexaphosphate kinase 1 (IP6K1); IP6K1 kinase, ADP-Glo luminescence, 2 h; active compounds read low; activity change, % (series mostly up to about 58 µM); Inositol hexakisphosphate kinase 1 (Homo sapiens), Q92551; 140,000 compounds, 0.81% hits; in the data active = activity change below about -25%
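ADP-Glo luminescence measures ADP made by human IP6K1 during a 2 h RT reaction with ATP/IP6 (mix at 1.3 mM/130 uM); top library doses 57.5 and 19.1 uM final.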
KDM5B inh: Primary screen for KDM5B Histone Demethylases FDH-coupled qHTS; Potency, µM (top dose mostly 57.7 µM), actives largely listed as inhibitors; KDM5B demethylase, FDH-coupled NADH fluorescence (FDH is formaldehyde dehydrogenase); AID 1347165, 2019; 220,000 compounds, 2.6% hits; active = well fitted inhibition curve with a large enough effect; inconclusive = small, poorly fitted or top-dose-only effect; inactive = no such curve, though single readings can be large or run the other way; note: nearly all actives have a fitted effect of over 70% in size
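Here, H3K4me3 peptide (12.5 µM in substrate mix) is demethylated by KDM5BΔAP, 200 nM final, after 10 min compound exposure. Formaldehyde product is coupled through FDH (0.25 U/mL in mix) to NADH fluorescence; 30-min ΔRFU feeds dose-response curves.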
Numbers stand for hits; 0 = inactive; ? = inconclusive; - = not tested or not shown. A selection: hits, their analogues and other compounds. The true share with any hit is near 2.7%.

SMILES	IP6K1 inhibitor	KDM5B inh
COc1ccccc1Nc1ccnc(N2CCC(C(=O)N3CCN(Cc4ccccc4)CC3)CC2)n1	0	-
NC(=O)c1ccc(CNC(=O)c2ccc(C(F)(F)F)cc2)cc1	-	0
COc1ccc(-c2nccc3c(=O)cc(-c4cccnc4)oc23)cc1OC	0	0
Cc1ccc(-c2ccc3nnc(CNC(=O)c4cc(Cl)ccc4F)n3n2)cc1	0	28µM
CC(C)(C)c1nc(C(=O)N2CCCC2)n2ccncc12	0	100µM
Cc1c(C#N)c(N)nc2c3c(sc12)NC(=O)CC3c1ccccc1F (stereo unspecified)	-	0
Cc1noc(C)c1-c1cc2cc(CO)oc2c(N2CCS(=O)(=O)CC2)n1	0	35µM
Cc1cn2nc(C(=O)N3CCN(c4cccc(Cl)c4)CC3)cc2c(N2CCCC2)n1	0	35µM
Cc1ccc(C)c(CN2CCN(c3nc4c(c(=O)[nH]c(=O)n4C)n3C/C=C/c3ccccc3)CC2)c1	-	0
Cc1nc(C)n(CCNS(=O)(=O)c2ccccc2)n1	-	0
CN(C(=O)CSc1nnc(-c2ccccc2)o1)C1(c2ccccc2Cl)CCCCC1=O (stereo unspecified)	-	0
Cc1cc(C[C@@H]2COC[C@@H]2NC(=O)c2ccc(CSc3ncccn3)o2)on1	0	0
CN1Cc2cccn2CC1CNC(=O)Cc1cccc(F)c1 (stereo unspecified)	0	28µM
COc1ccccc1-c1ccc(C(=O)N2CCC(C(=O)N3CCN(Cc4ccccc4)CC3)CC2)cc1	0	-
CC(NC(=O)C1CCN(c2ccc(C#N)cn2)CC1)c1ccc(F)c(F)c1 (stereo unspecified)	-	0
